PLAP activator: activators of human placental alkaline phosphatase; purified PLAP enzyme, luminescent substrate read-out; hits give high values; activation fold at 20 µM; 1.2% of 96,000 active; AID 696; in the data active = activation fold above about 2
Target sequence (P05187 whole entry, looked up): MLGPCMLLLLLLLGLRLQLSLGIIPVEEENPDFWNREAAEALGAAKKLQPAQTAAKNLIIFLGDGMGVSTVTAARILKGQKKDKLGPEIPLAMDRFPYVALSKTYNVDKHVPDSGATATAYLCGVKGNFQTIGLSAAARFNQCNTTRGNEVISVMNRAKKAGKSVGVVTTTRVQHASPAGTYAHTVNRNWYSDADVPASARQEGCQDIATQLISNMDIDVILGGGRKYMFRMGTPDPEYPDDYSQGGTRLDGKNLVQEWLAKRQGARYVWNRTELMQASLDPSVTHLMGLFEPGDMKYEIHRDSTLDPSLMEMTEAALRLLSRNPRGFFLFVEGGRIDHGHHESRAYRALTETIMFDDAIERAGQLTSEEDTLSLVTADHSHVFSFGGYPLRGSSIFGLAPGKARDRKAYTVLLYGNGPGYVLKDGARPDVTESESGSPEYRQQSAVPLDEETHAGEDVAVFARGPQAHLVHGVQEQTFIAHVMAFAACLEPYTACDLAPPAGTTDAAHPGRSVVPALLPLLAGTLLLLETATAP
TNAP act mid DEA: human TNAP activation, intermediate phosphate acceptor | AID 813 | 64,000 tested, under 10 active | P05186 | activation factor at 20 µM | purified TNAP, CDP-star luminescence, 100 mM DEA, 30 min; hits give high values; scale: 0 levamisole-inhibited, 1 vehicle-only enzyme;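 active = activation factor of at least 2 at 20 µM, relative to controls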
HePTP inh: blocks human HePTP tyrosine phosphatase; recombinant HePTP phosphatase activity, OD absorbance; 0.64% of 110,000 active; AID 521; inhibition, % at 20 µM; P35236; in the data active = inhibition above about 50%;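 note: plate controls were vehicle for no effect and reference inhibitor for full effect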
Calb biofilm kill: kills Candida albicans biofilms; C. albicans biofilm + clotrimazole, Alamar Blue; inhibition, % at 6 µM; 0.14% of 85,000 active;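 active = inhibition above 20%; inactive = inhibition below 20%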;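 note: preformed 24 hr biofilms exposed to compound for 48 hr; 0% = biofilm without compound and 100% = blank killed by clotrimazole plus chlorhexidine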
DAT uptake mod: modulates human dopamine transporter uptake under cocaine | Q01959 | LLC-PK1 hDAT cells, [14C]-dopamine uptake with cocaine IC80; actives deviate in either direction | B-score at 10 µM | 1.3% of 110,000 active;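 active = Z score or B-score, a plate-position-corrected score, falls beyond the plate's 99.7% confidence bounds, in either direction; inactive = both scores lie inside the 99.7% bounds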;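 note: scored against the spread of the other compound wells on the same plate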
D1 allo mod: D1 dopamine receptor (human) allosteric modulation | 5.9% of 58,000 active | HEK293 D1, CRE-luciferase, dopamine EC30 potentiation; actives deviate in either direction | B-score at 10 µM;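 active = luminescence count or its row- and column-corrected plate score outside the 99.7% band of the plate's sample wells, on either side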
D1 mod confirm: D1 receptor (human) allosteric modulation, confirmed | shares compounds with D1 allo mod | HEK293 D1 CRE-luciferase, dopamine EC30 potentiation; hits give high values | luminescence at 10 µM | 88% of 2,200 active | AID 642;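 active = luminescence in either of two replicates above the same-plate mean plus 3 SD of the low-dose dopamine control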
D1 no dopamine: activates D1 CRE-luciferase signal without dopamine present. shares compounds with D1 allo mod. HEK293 D1 CRE-luciferase, luminescence, no dopamine; hits give high values. luminescence at 10 µM. 0.8% of 1,900 active. AID 646; in the data active = luminescence above about 3900
Isoprot counter: isoproterenol response counter-screen activity for D1 modulators | shares compounds with D1 allo mod | HEK293 D1 CRE-luciferase, isoproterenol EC30 counter-screen; hits give high values | luminescence at 10 µM | 63% of 2,200 active | AID 647;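 active = luminescence in either replicate above plate mean of wells with a partly effective reference agonist dose plus 3 SD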;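 note: isoproterenol raises cAMP through native beta-adrenoceptor Gs so signal bypasses D1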
Starred values were filed as active, the others as inactive; . = not tested or not shown. Many of the other results were omitted from the sample, so hits are more common in it than they were.

SMILES | PLAP activator | TNAP act mid DEA | HePTP inh | Calb biofilm kill | DAT uptake mod | D1 allo mod | D1 mod confirm | D1 no dopamine | Isoprot counter
CCOC(=O)c1ccc(NC(=O)CN(c2ccc(Cl)cc2C)S(=O)(=O)c2ccccc2)cc1 | . | . | -4 | . | . | . | . | . | .
CC(C)n1c(SCC(=O)N2c3ccccc3Sc3ccccc32)nc2c1c(=O)n(C)c(=O)n2C | 1.4 | 1 | 6 | 5 | -0.0085 | 5.2* | 12564* | . | 3012*
CCOC(=O)c1[nH]c2ccccc2c1NC(=O)C(C)(C)C | 0.8 | 0.8 | 11 | -2 | -0.14 | 4.5* | 7700* | 1592 | 2504
CCc1cccc2c(C#N)cn(CC(=O)NCCOC)c12 | 1 | 0.9 | 9 | 11 | -0.59 | 3* | 4856 | 1524 | 3892
COc1ccc(C2CC(c3ccccc3C)n3nc(N)nc3N2)cc1 (stereo not drawn) | 1 | 0.9 | 5 | 0 | 0.084 | -0.011 | . | . | .
COc1ccc(S(=O)(=O)Nc2ccc(NC(C)=O)cc2)cc1 | 0.9 | . | . | 3 | -0.2 | . | . | . | .
c1ccc(N(c2ccccc2)c2nc(-n3ccnc3)nc(-n3ccnc3)n2)cc1 | 0.9 | 0.8 | 6 | 10 | 1.2 | 5.7* | 18076* | 1612 | 4960*
CCOc1ccc(-c2nnn(CC(=O)Nc3ccccc3OC)n2)cc1OCC | 0.9 | 0.9 | -1 | 8 | -0.77 | 9.4* | 19984* | 1640 | 4200*
CC(C)Nc1nc(NC(C)C)nc(N(C)C(N)=O)n1 | 0.8 | 0.9 | 7 | -4 | -0.1 | 7.7* | 17056* | 1584 | 3744*
CCn1c(SCC(N)=O)nnc1-c1ccco1 | 0.9 | 0.9 | 8 | 1 | 0.054 | -1 | . | . | .
COc1ccc(-c2ccc(/C=N/NC(=O)c3ccncc3)o2)c([N+](=O)[O-])c1 | . | . | -2 | . | . | . | . | . | .
CCc1nc(N2CCOCC2)c(C#N)c2c1COC(C)(C)C2 | 1.4 | 1 | 0 | 4 | 0.67 | 5.6* | 15288* | . | 3408*
CC(C)(C)Nc1nc(SCc2ccccc2)nc(N2CCOCC2)n1 | 1.4 | 0.9 | 9 | 1 | -0.56 | 0.0031 | . | . | .
Cc1onc(-c2ccccc2Cl)c1C(=O)N1CCc2ccccc2C1 | 1.1 | . | -14 | 6 | -0.11 | . | . | . | .
CN(C)CCNC(=O)C12CC3CCC(CC(C3)C1)C2 | . | . | 1 | . | . | . | . | . | .
CCCCNC(=O)Nc1ccc(Br)cn1 | 1 | 0.9 | 3 | 1 | 0.26 | 7.2* | 12048* | 1684 | 2980
Cc1ccc(N(Cc2ccc(C(=O)N/N=C/c3cc(Br)c(C)o3)cc2)S(C)(=O)=O)cc1C | . | . | -16 | . | . | . | . | . | .
COc1ccccc1NC(=O)CSc1ccc2nnc(-c3cccnc3)n2n1 | . | 0.9 | 7 | -9 | 0.086 | 2.5* | 8024 | 1728 | 2644
COc1ccc(Cn2c(N)c(C#N)c3nc4ccccc4nc32)cc1OC | 1.3 | 0.9 | 2 | 9 | 0.65 | 5.1* | 11232* | 1656 | 3512*
COCCn1c(-c2ccco2)nc2nc3ccccc3nc21 | 0.8 | 0.8 | 8 | . | . | 9.2* | 16228* | 1728 | 3820*
CCc1cc2c(NCCO)ncnc2s1 | 1 | 0.9 | 6 | . | -0.28 | 1 | . | . | .
CC1CCN(c2nc3c(c(=O)[nH]c(=O)n3C)n2Cc2ccccc2)CC1 | 0.9 | 1 | -9 | 6 | 0.28 | 7.9* | 16032* | 1452 | 3620*
Cc1cccc(Cc2c(C)nc3c(C(=O)NCc4ccco4)cnn3c2C)c1 | 1 | 1 | 0 | -1 | 0.22 | 3.9* | 8112* | 1484 | 2704
CCOc1ccc(N/C(SC)=C(/C#N)C(N)=O)cc1 | 0.8 | 0.9 | -1 | 4 | -0.4 | 5* | 6796* | 1504 | 2728
COc1cc(NS(=O)(=O)c2ccc(N/C=C/C(=O)c3cccs3)cc2)nc(OC)n1 | . | . | 10 | . | . | . | . | . | .

Assay outcomes as filed in PubChem BioAssay.
